Calls of active or inactive are those of the source.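 Rule for the calls: active = cell survival after UV exposure 2 SD above solvent-only control wells at 10 µM, confirmed on one or two repeats; inactive = the rest.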

This experiment in a line: cell survival after pyrene fatty acid photosensitization – ZR-82 cells, Analyticon library, screen 2, phospholipid biosynthesis inhibitor project, primary screen (AID 1347383).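 Note: survival reflects blocked phospholipid synthesis cutting uptake of the phototoxic fatty acid; compound and fatty acid exposure 3 h then viability read next day.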 Conditions: ZR-82 CHO cells, pyrene-fatty acid UV killing, CellTiter Blue, at 10 µM; peroxisome-deficient CHO-K1 variant, with DGAT-1, DGAT-2 and ACAT inhibitors unless noted. Background: Resazurin is reduced to fluorescent resorufin, in cell work by metabolically active cells.
As for `COc1ccc2c3c([nH]c2c1)C(C)=NCC3`, the outcome is “inactive [setting not given]”.

In the case of `CC(C)=CCOc1c2occc2cc2ccc(=O)oc12`, the outcome is “inactive [setting not given]”.

Turning to `COc1ccc([C@@]23CC[C@H](O)C[C@@H]2N(C)CC3)cc1OC`, the outcome was inactive.

For the molecule `CN1Cc2c(ccc3c2OCO3)[C@@H]2[C@H]1c1cc3c(cc1C[C@@H]2O)OCO3`, the outcome was inactive.

As for `CC1=CC2/C=C(\C)CCC(O)C(O)/C=C/C(=O)C23C(=O)NC(CC(C)C)C3C1C` (stereo not drawn), the outcome was inactive.

With `CC(C)[C@@H](C)/C=C/[C@@H](C)[C@H]1CC[C@@H]2[C@]1(C)CCC1[C@]23C=C[C@]2(C[C@@H](O)CC[C@]12C)OO3` (stereo partly drawn), the outcome was inactive.

Consider `C=C[C@H]1CN2CC[C@H]1C[C@@H]2[C@@H](O)c1ccnc2ccccc12`, for which the outcome was inactive.

`CCC1CN2CCC3(C(=O)Nc4cccc(O)c43)C2CC1/C(=C/OC)C(=O)OC` (stereo not drawn): the result was inactive.

Take `CC(C)C(=O)O[C@H]1[C@@H]2[C@H](C)C(=O)O[C@@H]2C[C@@H](C)[C@@H]2C=CC(=O)[C@]21C`: the result was inactive.

Turning to `CO[C@H]1C[C@H](O[C@H]2CC[C@]3(CO)[C@H]4CC[C@]5(C)[C@@H](C6=CC(=O)OC6)CC[C@]5(O)[C@@H]4CC[C@]3(O)C2)O[C@H](C)[C@H]1O`, the result was inactive.

Regarding `CO[C@H]1[C@H](O)[C@H](O[C@H]2CC[C@]3(C=O)C4CC[C@]5(C)[C@H](C6=CC(=O)OC6)CC[C@]5(O)C4CC[C@@H]3C2)O[C@@H](C)[C@@H]1O` (stereo partly drawn), the outcome was inactive.

For the molecule `C=C(C)[C@H]1CCC(C)=C[C@@H]1c1c(O)cc(CCCCC)cc1O`, the outcome was inactive.

In the case of `C=CCc1cc(OC)c2c(c1)OCO2`, the outcome was “inactive [setting not given]”.

The values are drawn from PubChem BioAssay AID1347383 (Zoeller Lab, School of Medicine, Boston University, 2020).
